In PubChem BioAssay (NCI) one finds growth inhibition data, which are given here for 20 molecules.

This is part of a sample that, as a whole, favours compounds with a hit. Of some 79,000 tested, about 15% had one in any assay. A number with no mark means an inactive call. The source made the active and inactive calls. No stated cut-off is given here; in the data, active means growth inhibition above about 70%; inactive means the rest.

Test [1] is described as follows: NCI Yeast Anticancer Drug Screen. Data for the rad50 strain (AID 155).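 Further: 0% = growth of vehicle-only cultures of the same strain.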 Conditions: S. cerevisiae rad50 strain growth inhibition; at 50.0 µM; hits give high values. The essentials: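 Inhibition values express reduced yeast growth in compound-treated cultures relative to vehicle-treated controls.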
Test [2] in a line: NCI Yeast Anticancer Drug Screen. Data for the mec2-1 strain (AID 157). Conditions: S. cerevisiae mec2-1 strain, at 50.0 µM, hits give high values. Summed up:
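Readout is yeast growth inhibition, normalised to vehicle-treated controls, in the mec2-1 strain exposed to compound.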

Test [3] in a line: NCI Yeast Anticancer Drug Screen. Data for the sgs1 mgt1 strain (AID 161).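 Further: 0% = growth of cultures given vehicle only.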 Conditions: S. cerevisiae sgs1 mgt1 strain, at 50.0 µM, hits give high values. Summed up:
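This yeast growth screen uses a strain with defined DNA-repair lesions; compound-treated growth is compared with vehicle-treated growth.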

Test [4] in a line: NCI Yeast Anticancer Drug Screen. Data for the cln2 rad14 strain (AID 165).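 Further: 0% = growth equal to vehicle treated cultures.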 Conditions: S. cerevisiae cln2 rad14 strain, at 50.0 µM, hits give high values. Summed up:
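Relative to vehicle controls, growth inhibition of compound-treated cln2 rad14 yeast was recorded.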

The nature of test [5]: NCI Yeast Anticancer Drug Screen. Data for the bub3 strain (AID 167). Particulars: S. cerevisiae bub3 mutant strain, at 50.0 µM, hits give high values. Summed up: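 Steps: expose the mutant yeast strain to compound; grow alongside vehicle-treated cultures; measure growth; express inhibition against the vehicle cultures.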
A short description of test [6]: NCI Yeast Anticancer Drug Screen. Data for the mlh1 rad18 strain (AID 175). Particulars: S. cerevisiae mlh1 rad18 strain growth inhibition; at 50.0 µM; hits give high values. Summed up:
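Test agents were incubated with a yeast strain of defined genotype (DNA damage repair defect). Inhibition of growth was derived by comparison with vehicle-exposed cultures.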

As for `N=C1C=CC2C(=Nc3ccccc3[N+]2=O)N1Cc1ccncc1` (stereo not given), the growth inhibition is -2.9% in test [1]; 1.3% in test [2]; -6% in test [3]; 1.45% in test [4]; 7.55% in test [5]; 22.8% in test [6].

With `CC1CCc2nc(N)sc2C1` (stereo not given), the growth inhibition is 14.4% in test [1]; 11.9% in test [2]; 18.9% in test [3]; 8.35% in test [4]; 1.1% in test [5]; 5.9% in test [6].

For `O=[N+]([O-])c1ccc(N/N=C/c2ccc(CO)cc2)c([N+](=O)[O-])c1`, the growth inhibition is 4% in test [1]; -5.65% in test [2]; 18.1% in test [3]; -13.9% in test [4]; 6.1% in test [5]; 17.2% in test [6].

On to `Cc1cc2c(cc1C)NC1=C(N2)OC(c2ccc(C3OC4=C(Nc5cc(C)c(C)cc5N4)C3=O)cc2)C1=O` (stereo not given), for which the growth inhibition in test [1] was 32.2%; in test [2], 14.8%; in test [3], 9.95%; in test [4] it was 16.5%; in test [5], 0.75%; in test [6], 29.6%.

Take `CCCCCC(Oc1ccc(Cl)cc1Cl)C(=O)O` (stereo not given): the growth inhibition in test [1] was 96.7% (active); in test [2] it was 85.6% (active); in test [3], 97.5% (active); in test [4], 93% (active); in test [5], 91.2% (active); in test [6], 93.5% (active).

`CN(C)CCNC(=O)c1cccc2ccc(-c3ccncc3)nc12`: the growth inhibition in test [1] is 6.15%; in test [2], 11%; in test [3], -20.7%; in test [4], -3.3%; in test [5], -19.9%; in test [6] it was -27.8%.

With `CCCCCCCCCCCCCC(=O)OCC(CCS(=O)(=O)O[C@H]1CC[C@@]2(C)C(=CC[C@@H]3C2CC[C@]2(C)C(=O)CCC32)C1)OC(=O)CCCCCCCCCCCCC` (stereo not given in full), the growth inhibition was -32.8% in test [1]; -30.9% in test [2]; -15.3% in test [3]; -26.6% in test [4]; -22.2% in test [5]; -23.6% in test [6].

Turning to `COC(=O)C1OC1(C)c1ccccc1` (stereo not given), the growth inhibition in test [1] is 2.3%; in test [2], 4.6%; in test [3], -0.25%; in test [4], -0.35%; in test [5], -1.95%; in test [6] it was -2.55%.

Regarding `CCC(C)N(C(C)=O)C(C)CC` (stereo not given), the growth inhibition in test [1] is -4.15%; in test [2] it was -17.2%; in test [3], -13.4%; in test [4] it was 15.2%; in test [5] it was 2%; in test [6], 1.85%.

Take `C[C@]12CC[C@@H]3c4cc(OCC(F)(F)F)c(O)cc4/C(=N/O)C[C@H]3[C@@H]1CC[C@@H]2O`: the growth inhibition is -0.75% in test [1]; -4.55% in test [2]; 4.65% in test [3]; 17.6% in test [4]; 12.8% in test [5]; 13.2% in test [6].

For the molecule `CN(C)c1nc(N)nc(CS)n1`, the growth inhibition is 10.8% in test [1]; 10.4% in test [2]; -9.05% in test [3]; 10.3% in test [4]; -4.15% in test [5]; -39.5% in test [6].

In the case of `CC(=O)OCC1OC(n2cnc3c(Cl)nc(Cl)nc32)CC1OC(C)=O` (stereo not given), the growth inhibition in test [1] is 37.3%; in test [2], 20.9%; in test [3] it was 24.4%; in test [4] it was 30.4%; in test [5] it was 5.2%; in test [6], 34.9%.

With `CCOc1snc(C(Cl)(Cl)Cl)c1Cl`, the growth inhibition in test [1] was 9.7%; in test [2] it was 15.3%; in test [3] it was 5.05%; in test [4] it was 18%; in test [5], 22.3%; in test [6] it was 8.2%.

In the case of `CCOC(=O)c1cnc2ccccc2c1OCC`, the growth inhibition is -5.45% in test [1]; -12.2% in test [2]; -6.5% in test [3]; -43.9% in test [4]; 2.55% in test [5]; 0.55% in test [6].

As for `CNC(=O)c1ccccc1N`, the growth inhibition is 1.75% in test [1]; -6.95% in test [2]; -11.7% in test [3]; -84.2% in test [4]; 1.05% in test [5]; -17.2% in test [6].

Take `O=C(OC1C#CCSCC#C/C=C\1)c1ccc2c(c1)C(=O)c1ccccc1C2=O` (stereo not given): the growth inhibition is -0.05% in test [1]; -34% in test [2]; -53.2% in test [3]; -37% in test [4]; -16.9% in test [5]; -61.6% in test [6].

As for `COc1cc(Br)c(CC(=O)c2ccc3c(c2)OCO3)cc1OC`, the growth inhibition in test [1] is 1.65%; in test [2], 12.8%; in test [3], 7.9%; in test [4], -0.7%; in test [5], 0%; in test [6], 15.2%.

Regarding `CCC(=O)n1cc2ccc([N+](=O)[O-])cc2n1`, the growth inhibition in test [1] was 1.35%; in test [2], 1.35%; in test [3] it was -4%; in test [4], -57.8%; in test [5], 13.2%; in test [6], -3.05%.

As for `Cc1ccc(C(=O)N(Cc2ccccc2)Cc2ccccc2)cc1N=NN(C)C`, the growth inhibition in test [1] was -44.8%; in test [2] it was -39.5%; in test [3] it was -55.6%; in test [4], -8.2%; in test [5], -31.4%; in test [6], -22.2%.

For the molecule `COC1OC2COC(c3ccccc3)OC2C(OC)C1OC(=O)c1ccccc1` (stereo not given), the growth inhibition in test [1] was -3.05%; in test [2], 0.85%; in test [3], -14.1%; in test [4], -37.6%; in test [5], -2.05%; in test [6] it was 7.55%.
